PubChem BioAssay AID686978 (National Center for Advancing Translational Sciences (NCATS), 2013)
Hit rate of the full screen: of about 420,000 compounds, about 64,000 (15%) were called active. Not shown: some 27% with an inconclusive outcome. Calls follow the shape of the dose curve; as a rule, active = well fitted inhibition curve with a large enough effect; inconclusive = small, poorly fitted or top-dose-only effect; inactive = flat fitted curve, though single readings scatter. Only a sample is shown. Where a call stands in place of a potency, no number is given.
Potency is read from the fitted curve at half-maximal effect.

Experiment: qHTS for Inhibitors of human tyrosyl-DNA phosphodiesterase 1 (TDP1): qHTS in cells in absence of CPT; also: nearly all actives have a fitted effect of over 55% in size
Settings: DT40 Tdp1-/- hTDP1 cells, no CPT, ATP luminescence, 48 h; activity change, negative = growth inhibition: at 46.2 µM (top of the series)
Method in brief: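 Growth of hTDP1-complemented DT40 Tdp1-knockout cells is measured by ATP luminescence after at least 48 hr compound exposure at 37 °C, with DMSO substituting for the 20 nM CPT used in the parallel screen.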
With O=C(CSCc1cccs1)N1CCCC1 the Potency was “inactive”. In the case of O=C1CS(=O)CN1c1ccc(Oc2ccccc2)cc1 (stereo not drawn), the Potency was “inactive”. For Cc1ccccc1OCC(=O)N(Cc1cccc(F)c1)C1CCS(=O)(=O)C1 (stereo not drawn), the Potency was “inactive”. For O=C(O)CCn1cc(/C=C/C(=O)c2ccc(Cl)cc2)c(-c2cccc(Br)c2)n1, the Potency was 23.1 µM (active). For Cc1ccccc1NC(=O)NNC(=O)OC(C)(C)C, the Potency was “inactive”. With O=C(CCN1C(=O)[C@@H]2Cc3ccccc3CN2C1=O)NCc1ccccc1 the Potency was “inactive”. In the case of CN(C)/C=C(/C(=O)c1ccc(Cl)cc1)S(=O)(=O)c1ccccc1, the Potency was “inactive”. For COc1cc(OC)cc(-c2c(-c3cccs3)c3cc(-c4ccc(OC)cc4F)ccc3n2C)c1, the Potency was 14.6 µM (active). For O=C(O)COCC(=O)NCc1csc2ccc(Cl)cc12, the Potency was “inactive”. In the case of CC1CC[C@@]23CCC4(C)[C@@]5(C)CCC6C(C)(C)C(O)CC[C@@]6(C)C5C=C[C@@]4(OC2=O)C3C1C (stereo partly drawn), the Potency was “inactive”. With CC1(OC(=O)C2CCCC2)C(=O)C=C2C=C(c3ccc(C#N)cc3)OC=C2C1=O (stereo not drawn) the Potency was “inactive”. For Cc1ccccc1N1C(=O)C2ON(c3ccccc3)C(c3ccncc3)C2C1=O (stereo not drawn), the Potency was “inactive”. For CCN(CCCNC(=O)CCn1c(=O)[nH]c2ccsc2c1=O)c1ccccc1, the Potency was “inactive”. With O=S(=O)(Nc1cccc(-c2ccc(N3CCOCC3)nn2)c1)c1ccc(Cl)c(Cl)c1 the Potency was “inactive”. For CC(Nc1nc(C(F)(F)F)nc2ccccc12)c1cccs1 (stereo not drawn), the Potency was 20.6 µM (active). For CCOc1ccc(-n2c(SCC(=O)NCc3ccccc3)nc3n[nH]c(C)c3c2=N)cc1, the Potency was 7.31 µM (active). For COc1ccc(CCNS(=O)(=O)c2cn(C)nc2C)cc1, the Potency was “inactive”. For CCC(=O)Nc1nnc(S(=O)(=O)N(CC(C)C)c2ccccc2)s1, the Potency was “inactive”. For COC(=O)CSc1ccc2nnc(CCNS(=O)(=O)c3ccc(C)cc3)n2n1, the Potency was “inactive”. With NNC(=O)c1ccc(Cl)cc1Cl the Potency was “inactive”. With Nc1nc(C23CC4CC(CC(C4)C2)C3)cs1 the Potency was “inactive”. With NC(=O)N1CCc2ccccc21 the Potency was “inactive”. In the case of CC(=O)Nc1ccc(S(=O)(=O)NC2(C(F)(F)F)C(=O)NC(C)=C2C#N)cc1 (stereo not drawn), the Potency was “inactive”. With O=C(CCNC(=O)c1ccc(Cl)cc1)NC1CCCc2ccccc21 (stereo not drawn) the Potency was “inactive”. In the case of O=C(c1ccc2c(c1)N(Cc1ccccc1F)C(=O)c1ccccc1S2(=O)=O)N1CCOCC1, the Potency was “inactive”. For CCOC(=O)c1c(C)[nH]c(C)c1S(=O)(=O)N(C)CC(=O)Nc1ccccc1C, the Potency was “inactive”. For CCOc1ccc(CCNC(=O)CN2C(=O)NC3(CCc4ccccc43)C2=O)cc1OCC (stereo not drawn), the Potency was “inactive”. In the case of Cc1c(NC(=O)Nc2ccccc2Cl)sc(=S)n1C, the Potency was “inactive”. In the case of CC(Oc1ccccc1)C(=O)NN1Cc2ccccc2C1=N (stereo not drawn), the Potency was “inactive”. For O=C(N[C@H]1C/C=C\C(c2ccc(F)cc2)N(Cc2ccccc2)C(=O)C1)OCC1c2ccccc2-c2ccccc21 (stereo partly drawn), the Potency was 20.6 µM (active). With CS/C(=C\C(=O)c1ccco1)Nc1ccccc1Cl the Potency was “inactive”. In the case of CC1CCCN(C(=O)Cn2c(=O)oc3cc(S(=O)(=O)N4CCCCC4C)ccc32)C1 (stereo not drawn), the Potency was “inactive”. For CCOC(=O)COc1ccc(Cl)cc1C1NC(=O)NC(C)=C1C(C)=O (stereo not drawn), the Potency was “inactive”.
